Test results reported in ChEMBL document CHEMBL4513216, “Probing the Open Global Health Chemical Diversity Library for Multistage-Active Starting Points for Next-Generation Antimalarials” (ACS Infect Dis, 2020).
In all, about 68,000 compounds went through this assay and about 2,700 (4%) showed an effect of 50% or more. What follows is part of a selection rich in strong results, with near analogues and random picks from the rest.

The compounds below were run on Plasmodium berghei (assay: Screen against P. berghei liver stage (PbLuc), transformed with Luciferase, at 2uM). Settings: tested at 2 uM.
Type: functional, HepG2
`COC(=O)c1cccc2nc([C@H]3CCN(Cc4ccccc4)C3)oc12` was tested, and the INHIBITION was 1.29%.
With `O=C(C1CCOCC1)N1C[C@@H]2CC[C@H]1CN(Cc1ccncc1)C2` the INHIBITION was -21.32%.
With `O=C(c1ccnnc1)N1CCN2C[C@H](OCc3ccccn3)C[C@H]2C1` the INHIBITION was 26.94%.
With `O=C(CSc1nnc(N2CCNCC2)s1)Nc1ccccc1` the INHIBITION was 48.59%.
Compound `Cn1ccnc1CNCCNc1ncc(Cl)cc1Cl` has an INHIBITION of 57.43%.
In the case of `Cc1ccc(C(CNCc2nccn2C)N2CCOCC2)s1` (stereo not given), the INHIBITION is reported as 69.82%.
`CC(c1cccc(-c2ncc(C#N)c(N)n2)c1)N(C)C` (stereo not given) gave an INHIBITION of -38.96%.
Work on `Cc1noc(CN(C)C2CCCN(Cc3noc(C4CC4)n3)C2)n1` (stereo not given) yielded an INHIBITION of -23.42%.
For `O=C(NCc1nnc2n1CCC2)N1CCC2(CCCCC2)CC1`, the INHIBITION was 26.74%.
In the case of `COc1cc2c(cc1OC)CN(C(=O)NC(C)c1nncn1C)CC2` (stereo not given), the INHIBITION is reported as -23.92%.
`COCC(=O)N1CCC(Oc2cccc(C)c2)CC1` showed an INHIBITION of 58.53%.
For `CN(C)Cc1ccccc1CN(C)C(=O)c1ccoc1`, the INHIBITION was 16.49%.
For `Cc1nccn1-c1ccc(C(C)NCc2cccn2C)cc1` (stereo not given), the INHIBITION was -28.15%.
In the case of `O=C(c1cnccn1)N1C[C@@H]2CCN(c3cnccn3)C[C@@H]2C1`, the INHIBITION is reported as 24.95%.
For `N#CC1(C(=O)N2CCN(Cc3cscn3)CC2)CCCCC1`, the INHIBITION was 52.17%.
With `COc1ccc(NC(=O)NCCCn2nc3ccccn3c2=O)cc1` the INHIBITION was -12.82%.
Compound `CCc1nnc2n1CCN(C(=O)c1cc3ccccc3[nH]1)C2` has an INHIBITION of -3.06%.
Work on `O=C(C[S+]([O-])Cc1cccc(F)c1)NC1CCCC1` (stereo not given) yielded an INHIBITION of 27.67%.
Work on `COCC(O)CN1CCC(NC(=O)c2cccc(C)c2)CC1` (stereo not given) yielded an INHIBITION of 2.32%.
Compound `COC(=O)CC(c1cccnc1)c1oc(C)cc(=O)c1O` (stereo not given) has an INHIBITION of 24.02%.
With `COCc1ncc(CN2CC[C@@](O)(COC)C(C)(C)C2)cn1` the INHIBITION was -20.75%.
In the case of `CCNc1c(NC(=O)NCCOC)c(=O)oc2ccccc12`, the INHIBITION is reported as -25.41%.
For `COc1c(CNC(c2ccccc2)c2ccc(F)cc2)c(C)nn1C` (stereo not given), the INHIBITION was 13.67%.
Work on `COCC1Cn2nnc(-c3cnn(C)c3)c2CN1Cc1ccc(C)o1` (stereo not given) yielded an INHIBITION of 56.76%.
With `CC(C)c1nc(CN2CCN(C(C)c3nc(C4CC4)no3)CC2)no1` (stereo not given) the INHIBITION was -42.32%.
`Cc1cc(C(=O)NCCC(=O)N2CCCc3ccccc32)no1` gave an INHIBITION of 12.39%.
`CCc1nc(CN2CCCN(c3ncnc4sccc34)CC2)no1` gave an INHIBITION of 37.75%.
Compound `COc1cc(C2(C(=O)N3CCN(CC(C)O)CC3)CC2)ccc1C` (stereo not given) has an INHIBITION of -71.2%.
`CN(C)c1nc(N2CCCC2)nc2c1CCN(Cc1nccn1C)CC2` was tested, and the INHIBITION was 55.92%.
With `CCc1nc(CN2CCN(C(=O)c3cc(C)no3)CC2)cs1` the INHIBITION was 36.73%.
Work on `CC(=O)N1CCCN(CCn2nc3ccccn3c2=O)CC1` yielded an INHIBITION of 52.66%.
`Cn1nccc1C1CCN(CC(=O)NCC2CC2)CC1` showed an INHIBITION of 7.71%.
Compound `CC(=O)NCCNC(=O)N(C)Cc1ccc2c(c1)OCCO2` has an INHIBITION of -43.47%.
In the case of `Cc1ncc(C(=O)N2CCCN(Cc3ccccc3F)CC2)c(O)n1`, the INHIBITION is reported as 52.74%.
In the case of `COC1CCN(C(=O)CCn2cccn2)CC1`, the INHIBITION is reported as 26.61%.
Work on `CC(C)c1nn(C)c(N(C)C)c1CNCc1ccnc(N(C)C)c1` yielded an INHIBITION of 1.36%.
`O=C(O)[C@@H]1CN(C(=O)c2ccc3[nH]nnc3c2)C[C@H]1c1ccccc1` was tested, and the INHIBITION was 39.57%.
`CN1CC[C@H]2OCC[C@@]2(C(=O)NCCc2ccccn2)C1` gave an INHIBITION of 23.81%.
In the case of `Cc1cc(C)n(CC2CCCN2C(=O)c2cccc3c2OCCO3)n1` (stereo not given), the INHIBITION is reported as 50.75%.
`CCOC[C@@H]1CC[C@H]2[C@H](CCN2C(=O)c2ccncc2F)O1` gave an INHIBITION of 50.61%.
`CCn1ncc2c1CCCC2NCc1cc(Cl)c(OC)c(OC)c1` (stereo not given) was tested, and the INHIBITION was 11.18%.
Work on `CN(C)c1ncccc1NC(=O)COC1CCCC1` yielded an INHIBITION of 35.13%.
Work on `O=C(Nc1nc(-c2ccccc2)ns1)N1CCN(C(=O)C2CC2)CC1` yielded an INHIBITION of 7.3%.
With `Cn1ccnc1CN1CCN(CC(O)c2ccc(F)c(F)c2)CC1` (stereo not given) the INHIBITION was 56.67%.
Compound `CCN(C)C(=O)c1cccc(S(=O)(=O)NCCc2nc(C)cc(=O)[nH]2)c1` has an INHIBITION of 7.83%.
For `COc1cc2c(nn1)CCN(Cc1noc(CC(C)C)n1)C2`, the INHIBITION was 65.76%.
`CCCNC(=O)NC(=O)CN1C=Nc2ccccc2S1(=O)=O` was tested, and the INHIBITION was -35.65%.
For `CC(C)N(C)Cc1ncn2c1CN(C(=O)C1CCCO1)CCC2` (stereo not given), the INHIBITION was 21.7%.
With `CC(=O)N1CCC(C(=O)NCCN2CCC(C)CC2)CC1` the INHIBITION was 44.99%.
For `O=C(NCCc1ccncc1)c1ccc(S(=O)(=O)NC2CCC2)cc1`, the INHIBITION was 28.85%.
In the case of `Cc1cc(=O)n2ncnc2n1CC(O)COCc1ccccc1Cl` (stereo not given), the INHIBITION is reported as 19.59%.
Compound `CCN1CCCC1CN(Cc1ccoc1)CC1CCN(CCOC)CC1` (stereo not given) has an INHIBITION of 42.2%.
For `CN(CC(=O)N1CCC(N(C)c2ccccc2)CC1)c1cnccn1`, the INHIBITION was -35.47%.
`CCN(CC)C(=O)CCc1c(C)nc2cc(O)nn2c1C` was tested, and the INHIBITION was 18.97%.
For `CCc1ccc2c(c1)C(CCNC(=O)CCc1ccsc1)C(=O)N2` (stereo not given), the INHIBITION was 57.16%.
